Laboratory results: PubChem BioAssay AID1159580 (chemical genetic matrix, 2015)
Out of some 5,500 compounds screened, about 2,000 (36%) were called active. Inconclusive results (about 18%) are left out. Cut-off read from the data, not from the text of the source: active = normalized growth mostly below about 0.91 (no sharp cut-off); inconclusive = no clear call, values can overlap the other calls; inactive = mostly above about 0.92. This is one part of the list.

Experiment: chemical genetic growth profiling, strain panel (AID 1159580);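 note: tested at 20 µM; growth read once vehicle control cultures reached saturation at 30 °C; 1 = growth at the plate median or of vehicle wells; lower values mean less growth of the strain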
Conditions: S. cerevisiae deletion strains, growth OD

Measured: normalized growth

CCCCCCCCCCC/C=C\C(C)(C)/C=C\CCCC(=O)O
inactive: locus YAL040C, strain CLN3, stronger effect = lower value 1.02 | locus YCL061C, strain MRC1 (second series), stronger effect = lower value 1.04 | locus YDR150W, strain NUM1, stronger effect = lower value 1.01 | locus YDR363W, strain ESC2, stronger effect = lower value 1.04 | locus YER002W, strain NOP16, stronger effect = lower value 1.04 | locus YJR075W, strain HOC1, stronger effect = lower value 1.02 | locus YMR263W, strain SAP30, stronger effect = lower value 1.03 | locus YMR307W, strain GAS1, stronger effect = lower value 0.974 | locus YNL128W, strain TEP1, stronger effect = lower value 0.996 | locus YNL153C, strain GIM3, stronger effect = lower value 0.967 | locus YNL175C, strain NOP13, stronger effect = lower value 1.01 | locus YNL197C, strain WHI3, stronger effect = lower value 0.985 | locus YNL224C, strain SQS1, stronger effect = lower value 1 | locus YNL322C, strain KRE1, stronger effect = lower value 1.02 | locus YOR083W, strain WHI5 (second series), stronger effect = lower value 0.965 | locus YPL055C, strain LGE1, stronger effect = lower value 1.08
